Laboratory results: PubChem BioAssay
Active and inactive are the calls of the source. Unless noted, how the calls were made is not given here.

Legend:
[1] = A549 cell viability effects, profiling panel, calcein-AM fluorescence, 48 h, basal (AID 1162); settings: higher = more signal; further: test concentration not given here
[2] = adipocyte viability effects, profiling panel, cell-based, 3T3-L1 adipocytes, calcein-AM fluorescence, 48 h, basal (AID 1163); settings: 3T3-L1 adipocytes viability, higher = more signal; further: test concentration not given here
[3] = HepG2 cell viability effects, profiling panel, calcein-AM fluorescence, 48 h, basal (AID 1164); settings: higher = more signal; further: test concentration not given here
[4] = MM1S cell viability effects, profiling panel, calcein-AM fluorescence, 48 h, basal (AID 1165); settings: higher = more signal;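 further: viability of MM1S multiple myeloma cells under basal unstimulated conditions; test concentration not given here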
[5] = basal RPMI8226 viability, no added stimulus, profiling panel, cell-based, calcein-AM fluorescence, 48 h, PK04 Diversity Set (AID 1166); settings: RPMI8226 myeloma viability, higher = more signal;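 further: cells grown under basal conditions without added stimulus; test concentration not given here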
[6] = basal HepG2 mitochondrial membrane potential changes, profiling panel, cell-based, JC-1 fluorescence, 24 h, 100 nL compound (AID 1167); settings: higher = more signal; further: test concentration not given here
[7] = basal 3T3-L1 adipocyte mitochondrial potential changes, profiling panel, cell-based, JC-1 fluorescence, 3T3-L1 adipocytes, 24 h, 100 nL compound (AID 1168); settings: JC-1 mitochondrial fluorescence, higher = more signal, called active from +8 up or from −8 down; further: test concentration not given here
[8] = basal RPMI8226 mitochondrial membrane potential changes, profiling panel, cell-based, JC-1 fluorescence, 24 h, 100 nL compound (AID 1169); settings: RPMI8226 myeloma, JC-1 mitochondrial potential fluorescence, higher = more signal; further: test concentration not given here
[9] = basal MM1S mitochondrial membrane potential changes, profiling panel, cell-based, JC-1 fluorescence, 24 h, 100 nL compound (AID 1170); settings: higher = more signal; further: test concentration not given here
[10] = A549 lung cancer cell viability effects, profiling panel, resazurin fluorescence, 24 h, PK04 Diversity Set (AID 1171); settings: higher = more signal, called active from +8 up or from −8 down; further: test concentration not given here
[11] = HepG2 liver cancer cell viability effects, profiling panel, resazurin fluorescence, 24 h, PK04 Diversity Set (AID 1172); settings: higher = more signal; further: test concentration not given here
[12] = basal S. cerevisiae growth modulation, no modifier, primary screen, OD600, strain BY4716, 24 h, basal condition (AID 1173); settings: OD600, 24 h, higher = more signal, called active from +8 up or from −8 down
[13] = MM1S myeloma cell viability, profiling panel, resazurin fluorescence, basal, 24 h, PK04 Diversity Set (AID 1174); settings: higher = more signal, called active from +8 up or from −8 down;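 further: MM1S multiple myeloma cell line; test concentration not given here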
[14] = target: Dihydroorotate dehydrogenase (quinone), mitochondrial (Plasmodium falciparum (isolate 3D7)) (UniProt Q08210); assay: PfDHODH enzyme inhibitors, primary screen, biochemical, C-terminal His tag, absorbance 600 nm (AID 1175); settings: DCIP absorbance 600 nm, higher = more signal, called active from +8 up or from −8 down;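 further: recombinant parasite enzyme with a five histidine tag at its C terminus; test concentration not given here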
[15] = P. aeruginosa biofilm formation inhibitors, primary screen, strain PAO1, LB-PBS medium, absorbance 600 nm (AID 1176); further: test concentration not given here; settings: P. aeruginosa PAO1 growth/biofilm, A600, 12 h; higher = more signal
[16] = S. cerevisiae RM11-1a growth modifiers, primary screen, strain RM11-1a, OD600, basal, 24 h (AID 1177); settings: OD600, 24 h, higher = more signal, called active from +8 up or from −8 down;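 further: cultures grown under basal conditions with no added stressor; test concentration not given here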
[17] = E. coli acrAB mutant growth effects, primary screen, E. coli filamentation inducers, strain DRC39, OD650, 24 h (AID 1178); settings: higher = more signal, called active from +8 up or from −8 down;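 further: growth measured as culture turbidity by optical density at 650 nm; test concentration not given here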
[18] = E. coli acrAB mutant growth effects, primary screen, E. coli filamentation inducers, strain DRC39, OD650, 48 h (AID 1179);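 further: screen aims at cell division blockers that make cells filament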; settings: E. coli DRC39 delta-acrAB growth, higher = more signal, called active from +8 up or from −8 down
[19] = RPMI8226 myeloma cell viability, profiling panel, resazurin fluorescence, basal, 24 h, PK04 Diversity Set (AID 1180); settings: higher = more signal;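 further: RPMI8826 multiple myeloma cell line at 5000 cells per well; test concentration not given here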
[20] = target: E3 ubiquitin-protein ligase XIAP (Homo sapiens) (UniProt P98170); assay: XIAP binders, primary screen, biophysical, small-molecule microarray, fluorescence 635 nm (AID 1181); settings: small-molecule microarray binding, higher = more signal;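 further: score merges 667 nm emission and signal to noise over triplicate slides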
Sequence of E3 ubiquitin-protein ligase XIAP (Homo sapiens) (P98170 whole entry, looked up): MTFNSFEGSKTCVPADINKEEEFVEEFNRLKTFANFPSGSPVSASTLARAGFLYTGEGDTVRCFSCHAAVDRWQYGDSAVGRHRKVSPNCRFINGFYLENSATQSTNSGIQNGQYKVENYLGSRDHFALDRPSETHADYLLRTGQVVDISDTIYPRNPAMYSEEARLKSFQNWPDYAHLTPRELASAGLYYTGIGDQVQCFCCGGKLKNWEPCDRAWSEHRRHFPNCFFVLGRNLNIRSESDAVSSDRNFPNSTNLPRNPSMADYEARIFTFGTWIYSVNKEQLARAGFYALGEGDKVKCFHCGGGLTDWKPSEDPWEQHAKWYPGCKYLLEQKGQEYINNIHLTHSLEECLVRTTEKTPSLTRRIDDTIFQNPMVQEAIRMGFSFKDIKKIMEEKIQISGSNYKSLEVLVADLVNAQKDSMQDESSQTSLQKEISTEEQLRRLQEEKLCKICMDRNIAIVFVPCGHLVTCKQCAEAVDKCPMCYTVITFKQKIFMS

Sequence of Dihydroorotate dehydrogenase (quinone), mitochondrial (Plasmodium falciparum (isolate 3D7)) (Q08210 whole entry, looked up): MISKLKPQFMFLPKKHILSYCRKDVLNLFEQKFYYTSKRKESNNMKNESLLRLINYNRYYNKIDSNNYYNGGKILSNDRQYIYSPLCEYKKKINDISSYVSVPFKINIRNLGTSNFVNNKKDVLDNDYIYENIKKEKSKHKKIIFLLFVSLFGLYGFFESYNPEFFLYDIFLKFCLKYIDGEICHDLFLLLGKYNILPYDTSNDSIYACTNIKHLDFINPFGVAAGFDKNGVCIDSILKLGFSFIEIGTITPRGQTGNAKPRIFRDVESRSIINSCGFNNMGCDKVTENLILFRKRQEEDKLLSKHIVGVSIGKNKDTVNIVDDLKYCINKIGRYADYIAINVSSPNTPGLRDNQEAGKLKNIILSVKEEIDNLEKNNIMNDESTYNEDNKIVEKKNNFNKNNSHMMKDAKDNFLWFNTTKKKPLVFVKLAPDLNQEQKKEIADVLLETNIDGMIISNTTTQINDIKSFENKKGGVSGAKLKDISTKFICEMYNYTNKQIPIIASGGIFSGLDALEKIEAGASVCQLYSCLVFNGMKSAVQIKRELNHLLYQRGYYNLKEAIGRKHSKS

| SMILES | z-score [1] | z-score [2] | z-score [3] | z-score [4] | z-score [5] | z-score [6] | z-score [7] | z-score [8] | z-score [9] | z-score [10] | z-score [11] | z-score [12] | z-score [13] | composite z-score [14] | z-score [15] | z-score [16] | z-score [17] | z-score [18] | z-score [19] | composite z-score [20] |
| --- | --- | --- | --- | --- | --- | --- | --- | --- | --- | --- | --- | --- | --- | --- | --- | --- | --- | --- | --- | --- |
| CCOC(=O)[C@H](Cc1ccccc1)NC(=O)CCC1CC(OC(=O)NCCc2ccc(F)cc2)CC2(CCCC(COC(=O)NCCc3ccc(Cl)cc3)O2)O1 (stereo not given in full) | -0.648 | -0.224 | -0.44 | -1.91 | -1.94 | -0.0496 | -0.305 (inactive) | 0.158 | -0.56 | 0.0031 (inactive) | 0.072 | -0.0784 (inactive) | 0.231 (inactive) | -0.161 (inactive) | -0.0569 (inactive) | 0.809 (inactive) | 0.869 (inactive) | 0.721 (inactive) | 0.28 | -0.0177 |
| CC(=O)OC[C@H]1O[C@H](CC=NO[C@H](C)c2cn([C@H](CO)Cc3ccccc3)nn2)C=C[C@@H]1OC(C)=O | -0.404 | -0.857 | -0.0224 | -0.955 | -1.94 | -0.485 | -0.963 (inactive) | 0.013 | 0.186 | 0.322 (inactive) | 0.242 | 1.53 (inactive) | -0.376 (inactive) | 0.53 (inactive) | 0.642 (inactive) | 1.57 (inactive) | -0.182 (inactive) | -0.554 (inactive) | 0.103 | 0.699 |
| COC(=O)CC=C[C@@H](C)[C@@H](C=NO[C@@H](C)c1cc(-c2c(C)cc(C)cc2C)no1)NS(=O)(=O)c1ccc(C)cc1 | -0.985 | 0.885 | -0.145 | 0.236 | -1.75 | -0.189 | -1.08 (inactive) | 0.634 | -0.147 | 0.298 (inactive) | 0.245 | -0.358 (inactive) | -0.019 (inactive) | -2.27 (inactive) | -0.998 (inactive) | -0.2 (inactive) | -1.1 (inactive) | -1.55 (inactive) | -0.33 | -0.169 |
| CON=CC[C@@H]1C=C[C@H](OC(C)=O)[C@@H](COC(C)=O)O1 | 0.779 | -0.221 | -0.0589 | -1.09 | -0.0741 | 0.308 | -0.835 (inactive) | -0.589 | -0.0369 | -0.357 (inactive) | -0.144 | -0.0768 (inactive) | 0.0181 (inactive) | -1.1 (inactive) | -0.0903 (inactive) | 0.964 (inactive) | 0.736 (inactive) | -1.17 (inactive) | -0.143 | 0.502 |
| COC(=O)[C@@H]1CC[C@H](C)[C@@H](c2ccc(C)cc2)N1C(=O)c1ccc(C=NO[C@@H](C)c2cn([C@H](CO)Cc3ccccc3)nn2)cc1 | 0.724 | -0.412 | -0.759 | -1.41 | -1.92 | -0.86 | 0.0596 (inactive) | -0.946 | -0.901 | -0.392 (inactive) | -1.27 | -0.476 (inactive) | -1.93 (inactive) | -1.41 (inactive) | 0.171 (inactive) | 1.35 (inactive) | 0.836 (inactive) | 0.161 (inactive) | -1.16 | -0.102 |
